Measured values published in PubChem BioAssay (NCATS).
Inconclusive results are not listed. The source made the active and inactive calls. Unless noted, calls follow the shape of the dose curve; as a rule, active = well fitted curve in the direction sought with a large enough effect; inconclusive = small, poorly fitted or top-dose-only effect, or another doubt; inactive = no such curve, though single readings can be large; an effect the other way counts as inactive or inconclusive.

Tests used:
[1] = molecular target: Lysosomal acid glucosylceramidase (Homo sapiens) (UniProt P04062); assay: Glucocerebrosidase-p2 (AID 348; in the data active = potency below about 10 µM; also: potency is read from the fitted curve at half-maximal effect); details: purified GBA, blue fluorogenic substrate, 40 min
Sequence of Lysosomal acid glucosylceramidase (Homo sapiens) (P04062 whole entry, looked up): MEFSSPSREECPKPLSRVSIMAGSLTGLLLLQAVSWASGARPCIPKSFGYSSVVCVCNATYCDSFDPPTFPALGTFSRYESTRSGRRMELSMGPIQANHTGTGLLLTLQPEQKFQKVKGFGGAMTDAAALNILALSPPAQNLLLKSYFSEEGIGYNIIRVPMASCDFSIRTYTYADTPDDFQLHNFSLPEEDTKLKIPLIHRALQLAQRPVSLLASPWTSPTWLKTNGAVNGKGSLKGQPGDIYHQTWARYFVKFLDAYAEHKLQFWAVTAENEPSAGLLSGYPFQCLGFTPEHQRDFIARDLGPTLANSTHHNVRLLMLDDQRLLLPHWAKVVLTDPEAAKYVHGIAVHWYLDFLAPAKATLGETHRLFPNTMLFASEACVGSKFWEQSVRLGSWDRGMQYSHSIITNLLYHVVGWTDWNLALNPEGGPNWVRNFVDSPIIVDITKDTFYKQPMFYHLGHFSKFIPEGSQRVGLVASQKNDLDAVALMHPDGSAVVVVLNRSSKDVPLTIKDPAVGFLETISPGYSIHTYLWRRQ
Procedure, shortened: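 Compounds titrated from 0.6 nM upwards against 0.2 nM enzyme in pH 5.9 citric acid/KH2PO4, taurocholate, tween-20; blue fluorogenic substrate 80 uM, 40 min room temperature, stopped and read Ex 365/Em 440 for AC50.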

[2] = molecular target: Cytochrome P450 1A2 (Homo sapiens) (UniProt P05177); assay: p450-cyp1a2 (AID 410; calls by dose curve; also: potency is read from the fitted curve at half-maximal effect)
Sequence of Cytochrome P450 1A2 (Homo sapiens) (P05177 whole entry, looked up): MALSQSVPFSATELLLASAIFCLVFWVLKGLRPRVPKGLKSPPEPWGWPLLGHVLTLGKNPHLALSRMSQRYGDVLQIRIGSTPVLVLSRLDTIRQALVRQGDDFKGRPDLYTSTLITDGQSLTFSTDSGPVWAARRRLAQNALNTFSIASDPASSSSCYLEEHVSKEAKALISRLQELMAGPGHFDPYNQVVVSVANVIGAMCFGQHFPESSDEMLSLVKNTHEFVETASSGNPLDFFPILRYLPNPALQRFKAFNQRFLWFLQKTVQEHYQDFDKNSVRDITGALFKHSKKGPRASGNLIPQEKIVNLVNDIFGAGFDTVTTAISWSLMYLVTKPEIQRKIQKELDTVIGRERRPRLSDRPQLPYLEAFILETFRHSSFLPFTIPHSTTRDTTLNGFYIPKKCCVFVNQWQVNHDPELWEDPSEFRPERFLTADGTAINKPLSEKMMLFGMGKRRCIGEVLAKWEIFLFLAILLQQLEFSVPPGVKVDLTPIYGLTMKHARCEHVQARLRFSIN
Procedure, shortened: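 20nM CYP1A2 with 100uM Luciferin-ME (at Km) in 100mM KPO4; compound preincubated 10 min, NADPH regeneration added, 60 min at room temperature. Luciferin quantified by luminescence after detection reagent; normalized to 57 uM furafylline.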

[3] = Stat Signaling Pathway (AID 446; active = well fitted curve in either direction with a large enough effect, not every such curve was filed as active;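 also: ME-180 cervical cancer cells given 40 pM IL-6 alongside compound; SIE-controlled beta-lactamase reporter measured as 460/530 nm FRET emission ratio; % is scaled to controls: 0 for no effect and ±100 for the full control effect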); details: ME-180 SIE beta-lactamase reporter, IL-6 stimulated, 5 h; at 7.69 µM (top of the series) unless noted
Procedure, shortened: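 ME-180 SIE-bla cells; overnight plating; cpd + IL-6 40 pM, 5 h, 37 C; LiveBLAzer 2.5 h RT; 460/530 nm emission ratio. Normalized to 300 pM IL-6 and 125 nM JAK inhibitor controls.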

[4] = molecular target: Glucocorticoid receptor (Homo sapiens) (UniProt P04150); assay: GR-GFP Redistribution (AID 450;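 active = compounds whose dose series gives a full or clear partial fitted curve of increased nuclear translocation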; also: potency is read from the fitted curve at half-maximal effect); details: U2OS GR-GFP nuclear translocation, laser cytometry, 2 h
Sequence of Glucocorticoid receptor (Homo sapiens) (P04150 whole entry, looked up, the tested form may be a part): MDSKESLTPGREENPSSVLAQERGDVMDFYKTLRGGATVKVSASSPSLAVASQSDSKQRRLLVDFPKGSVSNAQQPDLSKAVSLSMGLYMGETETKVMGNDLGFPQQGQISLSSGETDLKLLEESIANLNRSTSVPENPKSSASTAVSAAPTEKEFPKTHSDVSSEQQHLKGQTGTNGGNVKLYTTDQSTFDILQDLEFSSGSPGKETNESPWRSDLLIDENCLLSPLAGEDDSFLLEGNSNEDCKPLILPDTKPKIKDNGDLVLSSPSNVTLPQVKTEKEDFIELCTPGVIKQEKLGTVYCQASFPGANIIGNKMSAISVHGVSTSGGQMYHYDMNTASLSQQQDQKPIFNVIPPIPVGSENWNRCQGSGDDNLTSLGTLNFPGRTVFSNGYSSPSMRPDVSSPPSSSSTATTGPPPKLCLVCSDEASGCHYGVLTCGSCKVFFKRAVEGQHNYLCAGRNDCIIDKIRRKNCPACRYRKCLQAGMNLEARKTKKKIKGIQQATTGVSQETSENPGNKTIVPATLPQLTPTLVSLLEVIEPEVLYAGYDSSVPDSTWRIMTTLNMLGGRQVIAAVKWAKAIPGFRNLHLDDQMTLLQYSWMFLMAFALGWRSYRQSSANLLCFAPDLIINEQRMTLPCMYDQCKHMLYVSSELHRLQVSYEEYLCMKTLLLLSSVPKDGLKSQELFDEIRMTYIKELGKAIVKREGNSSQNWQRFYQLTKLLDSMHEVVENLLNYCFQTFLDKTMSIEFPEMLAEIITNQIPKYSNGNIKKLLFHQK

[5] = molecular target: Glucocorticoid receptor (Homo sapiens) (UniProt P04150); assay: GR-EFC Redistribution (AID 451; calls by dose curve; also: potency is read from the fitted curve at half-maximal effect); details: CHO-K1 GR-EFC translocation, beta-gal luminescence, 2 h
Procedure, shortened: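 CHO-K1 cells stably expressing nuclear-localized β-gal enzyme acceptor and GR fused C-terminally to the enzyme donor fragment; ligand-driven nuclear translocation restores β-gal by complementation. Compounds titrated up to 46 uM final, 2 h at 37 °C; luminescence read.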

[6] = molecular target: Mitogen-activated protein kinase 10 (Mus musculus) (UniProt Q61831); assay: JNK3 AlphaScreen Assay (AID 530; active = well fitted curve in either direction with a large enough effect, not every such curve was filed as active;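 also: kinase came from lysate of stimulated human HepG2 cells; signal reports phosphorylation of biotinylated GST-cJun 1-79 at Ser73 with 10 µM ATP; % is scaled to controls: 0 for no effect and ±100 for the full control effect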)
Procedure, shortened: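 Inhibitors reduce antibody binding to phosphorylated biotin-cJun, lowering AlphaScreen luminescence. Lysates from HepG2 cells pre-activated by IL-1beta plus TNF-alpha supplied JNK3; compounds were titrated.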

[7] = molecular target: Cytochrome P450 2C9 (Homo sapiens) (UniProt P11712); assay: qHTS Assay for Inhibitors and Substrates of Cytochrome P450 2C9 (AID 883); also: potency is read from the fitted curve at half-maximal effect; nearly all actives have a fitted effect of over 60% in size
Procedure, shortened: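 Human CYP2C9 (10nM) hydroxylated Luciferin-H (100uM, at its KM) to luciferin in 25mM KPO4. Compound was preincubated 10 min at 37C, then NADPH regeneration started a 60 min reaction at 37C. Luminescence was read after detection reagent, normalized to 57uM sulphaphenazole.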

[8] = molecular target: Cytochrome P450 3A4 (Homo sapiens) (UniProt P08684); assay: qHTS Assay for Inhibitors and Substrates of Cytochrome P450 3A4 (AID 884); also: nearly all actives have a fitted effect of over 50% in size; also: potency is read from the fitted curve at half-maximal effect
Sequence of Cytochrome P450 3A4 (Homo sapiens) (P08684 whole entry, looked up): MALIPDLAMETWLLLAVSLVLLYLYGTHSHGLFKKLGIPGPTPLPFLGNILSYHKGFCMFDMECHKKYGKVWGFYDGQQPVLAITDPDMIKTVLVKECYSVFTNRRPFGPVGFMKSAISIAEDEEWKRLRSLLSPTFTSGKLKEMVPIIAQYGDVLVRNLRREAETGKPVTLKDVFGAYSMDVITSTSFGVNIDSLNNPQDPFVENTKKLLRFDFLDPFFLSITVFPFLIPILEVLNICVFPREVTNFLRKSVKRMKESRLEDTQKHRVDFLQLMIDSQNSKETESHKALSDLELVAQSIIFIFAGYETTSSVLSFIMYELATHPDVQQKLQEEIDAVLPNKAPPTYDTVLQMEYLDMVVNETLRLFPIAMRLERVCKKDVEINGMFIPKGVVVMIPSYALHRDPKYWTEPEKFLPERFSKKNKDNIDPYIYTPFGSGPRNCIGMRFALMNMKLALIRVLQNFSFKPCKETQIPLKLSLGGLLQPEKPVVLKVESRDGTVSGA
Procedure, shortened: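 20 nM human CYP3A4 with 25 uM Luciferin-PPXE (at KM) in 200 mM KPO4, preincubated 10 min with compound; NADPH regeneration started a 60 min RT reaction. Luciferin detected by luminescence, normalized to 57 uM ketoconazole as full inhibition.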

[9] = molecular target: Cytochrome P450 3A4 (Homo sapiens) (UniProt P08684); assay: qHTS Assay for Activators of Cytochrome P450 3A4 (AID 885); also: nearly all actives have a fitted effect of over 65% in size
Procedure, shortened: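 20nM CYP3A4 + 25uM Luciferin-PPXE (=KM), 200mM KPO4; cpd 10 min RT; NADPH regen, 60 min RT; stop w/ detection buffer, 20 min; luminescence. Normalized to 57 uM ketoconazole.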

[10] = molecular target: Cytochrome P450 2D6 (Homo sapiens) (UniProt P10635); assay: qHTS Assay for Inhibitors and Substrates of Cytochrome P450 2D6 (AID 891); also: potency is read from the fitted curve at half-maximal effect; nearly all actives have a fitted effect of over 60% in size
Sequence of Cytochrome P450 2D6 (Homo sapiens) (P10635 whole entry, looked up): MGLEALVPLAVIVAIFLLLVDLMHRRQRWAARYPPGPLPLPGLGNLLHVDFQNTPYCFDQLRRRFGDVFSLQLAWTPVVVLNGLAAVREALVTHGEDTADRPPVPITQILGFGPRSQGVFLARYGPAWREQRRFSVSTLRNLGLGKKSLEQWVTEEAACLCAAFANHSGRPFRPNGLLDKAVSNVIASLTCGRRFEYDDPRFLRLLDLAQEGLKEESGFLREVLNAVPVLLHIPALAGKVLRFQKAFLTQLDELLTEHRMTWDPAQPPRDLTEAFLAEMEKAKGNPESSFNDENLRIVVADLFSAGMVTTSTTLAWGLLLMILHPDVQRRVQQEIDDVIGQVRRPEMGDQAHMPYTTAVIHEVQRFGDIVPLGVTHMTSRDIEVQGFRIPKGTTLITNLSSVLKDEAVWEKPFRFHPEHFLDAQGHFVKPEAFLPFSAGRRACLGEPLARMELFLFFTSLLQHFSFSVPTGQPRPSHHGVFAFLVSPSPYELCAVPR
Procedure, shortened: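 Human CYP2D6 (5 nM) with 30 uM Luciferin-ME EGE (at Km) in 100 mM KPO4, compound preincubated 10 min, then NADPH regeneration system for 60 min at room temperature. Luciferin read by luminescence; normalized to 1.43 uM quinidine.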

[11] = molecular target: Cytochrome P450 2C19 (Homo sapiens) (UniProt P33261); assay: qHTS Assay for Inhibitors and Substrates of Cytochrome P450 2C19 (AID 899); also: potency is read from the fitted curve at half-maximal effect; nearly all actives have a fitted effect of over 60% in size
Sequence of Cytochrome P450 2C19 (Homo sapiens) (P33261 whole entry, looked up): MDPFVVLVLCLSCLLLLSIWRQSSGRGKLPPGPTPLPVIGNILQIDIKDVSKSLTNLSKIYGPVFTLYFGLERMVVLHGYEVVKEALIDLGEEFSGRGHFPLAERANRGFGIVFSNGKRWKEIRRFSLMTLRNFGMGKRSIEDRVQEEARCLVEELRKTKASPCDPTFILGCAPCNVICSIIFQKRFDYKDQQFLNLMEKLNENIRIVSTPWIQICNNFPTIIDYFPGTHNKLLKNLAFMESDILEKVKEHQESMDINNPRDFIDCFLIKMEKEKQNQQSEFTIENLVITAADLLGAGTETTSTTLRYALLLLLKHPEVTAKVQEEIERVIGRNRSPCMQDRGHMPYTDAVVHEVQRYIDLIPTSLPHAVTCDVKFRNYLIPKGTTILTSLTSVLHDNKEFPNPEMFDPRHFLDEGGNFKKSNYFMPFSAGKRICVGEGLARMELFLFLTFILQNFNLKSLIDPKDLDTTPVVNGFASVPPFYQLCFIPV
Procedure, shortened: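 Human CYP2C19 (5nM) with Luciferin-H EGE at 10uM (its KM) in 50mM KPO4 was preincubated with compound for 10 min at 37C. NADPH regeneration started a 60 min 37C reaction. Luciferin was read by luminescence, normalized to 57uM ketoconazole.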

[12] = Confirmation and Secondary Assay for Modulators of Hemoglobin Beta Chain Splicing at IVS2 654 locus (AID 910); also: % of control where 0% means no effect
Procedure, shortened: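 HeLa cells stably carrying EGFP interrupted by mutant beta-globin IVS2-654 intron (CMV-driven) were treated with compound for 2 days at 37C; corrected splicing was scored as total peak GFP intensity per well (488 nm excitation, 500-520 nm emission).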

[13] = Confirmation and Secondary Assay for Modulators of Hemoglobin Beta Chain Splicing at IVS2 705 locus (AID 930);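 also: HeLa cells stably expressing the EGFP-705 splicing reporter; GFP fluorescence per well restored by corrected splicing of the IVS2-705 intron in EGFP; % of control where 0% means no effect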
Procedure, shortened: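 Read-out: total peak GFP fluorescence per well (488 nm excitation, 500-520 nm emission) by laser-scanning cytometry. Cells: HeLa EGFP-705 splicing reporter, 2 days compound exposure in Optimem/2% FCS.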

[14] = qHTS Assay for Lipid Storage Modulators (AID 1519; calls by dose curve); details: Drosophila S3 cells, BODIPY lipid droplet/cell ratio, laser cytometry, cells loaded with oleic acid; for activity change, negative = inhibition: at 57.5 µM (top of the series)
Procedure, shortened: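 Cells seeded at 5,000 per well were treated with compounds over a concentration series and loaded with oleic acid (400 uM, as added). Lipid droplet fluorescence (488 nm excitation, 500-530 nm channel) was read by laser-scanning cytometry and normalized to 20 uM Triacsin C.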

[15] = molecular target: Calcium and integrin-binding protein 1 (Homo sapiens) (UniProt Q99828); assay: Primary qHTS for Identification of Calcium Integrin Binding Protein 1 (CIB1) Competitor (AID 1508620);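 also: GST tagged CIB1 binding a fluorescein labelled alphaIIb integrin peptide tracer; top concentration of the series differs between compounds; % is scaled to controls: 0 for no effect and ±100 for the full control effect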
Sequence of Calcium and integrin-binding protein 1 (Homo sapiens) (Q99828 whole entry, looked up): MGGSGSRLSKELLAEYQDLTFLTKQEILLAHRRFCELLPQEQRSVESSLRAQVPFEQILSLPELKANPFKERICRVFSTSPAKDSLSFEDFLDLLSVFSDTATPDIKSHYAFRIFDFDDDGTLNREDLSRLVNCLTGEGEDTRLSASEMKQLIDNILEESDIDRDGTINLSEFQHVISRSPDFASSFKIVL
Procedure, shortened: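 Fluorescence polarization competition: CIB1-GST (1 uM final) preincubated with compound 15 min at room temperature, then FITC-labeled alphaIIb peptide (100 nM final) added for another 15 min. Polarization read at Ex 480/Em 540.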

[16] = Primary qHTS for small molecule stabilizers of the endoplasmic reticulum resident proteome: Secreted ER Calcium Modulated Protein (SERCaMP) assay (AID 1508630); also: % is scaled to controls: 0 for no effect and ±100 for the full control effect
Procedure, shortened: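 GLuc-SERCaMP-expressing SH-SY5Y cells, pretreated 16 h with compound, are challenged with thapsigargin to empty ER calcium stores; after 4 h, coelenterazine is added directly to the medium and luminescence is imaged.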

[17] = molecular target: Ubiquitin carboxyl-terminal hydrolase 1 (Homo sapiens) (UniProt O94782); assay: Inhibitors of USP1/UAF1: Pilot qHTS (AID 504865);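 also: rhodamine fluorescence freed from ubiquitin-rhodamine substrate followed over time; top concentration of the series differs between compounds; % is scaled to controls: 0 for no effect and ±100 for the full control effect; nearly all actives have a fitted effect of over 35% in size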
Procedure, shortened: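 In 50mM HEPES pH 7.8 containing 0.5mM EDTA, 1mM TCEP, 0.1 mg/ml BSA and 0.01% Tween-20, 1nM USP1/UAF1 is exposed to compound for 15 min, then Ub-Rho (150nM final) is added and fluorescence is read over time.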

[18] = molecular target: N-terminal Xaa-Pro-Lys N-methyltransferase 1 (Homo sapiens) (UniProt Q9BV86); assay: Confirmatory qHTS for Inhibitors of N-terminal methyltransferase 1 (NTMT1): MTaseGlo Assay (AID 1645874); also: potency is read from the fitted curve at half-maximal effect; nearly all actives have a fitted effect of over 65% in size
Procedure, shortened: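 Luminescent MTase-Glo read-out of SAH. 125 nM NTMT1, 100 uM SAM, 1 uM SPKRIA substrate, 30 min RT reaction after 15 min compound preincubation. Normalized to no-enzyme and DMSO controls; Hill fit.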

[19] = Primary qHTS for inhibitors of nuclear receptor binding SET domain protein 2 (NSD2) in an isogenic RCH-ACV NSD2 p.E1099K mutant (9B) (AID 1645876); also: potency is read from the fitted curve at half-maximal effect; nearly all actives have a fitted effect of over 70% in size
[20] = Primary qHTS for inhibitors of nuclear receptor binding SET domain protein 2 (NSD2) in an RCH-ACV wild type WT cells (2C) (AID 1645877); also: potency is read from the fitted curve at half-maximal effect; nearly all actives have a fitted effect of over 70% in size
[21] = molecular target: Catechol O-methyltransferase (Homo sapiens) (UniProt P21964); assay: Confirmatory Screen for Target Class Profiling of Small Molecule Inhibitors of Methyltransferases (AID 1745852; calls by dose curve; also: potency is read from the fitted curve at half-maximal effect); details: MTase-Glo luminescence, SAH detection, recombinant enzyme; measured here: COMT max response; stronger effect = lower value
[22] = molecular target: Guanidinoacetate N-methyltransferase (Homo sapiens) (UniProt Q14353); assay: as above; details: MTase-Glo luminescence, SAH detection, recombinant enzyme; activity change, negative = inhibition: at 57.3 µM (top of the series)
[23] = molecular target: Nicotinamide N-methyltransferase (Homo sapiens) (UniProt P40261); assay: as above; details: MTase-Glo luminescence, SAH detection, recombinant enzyme; measured here: NNMT max response; stronger effect = lower value
[24] = molecular target: Phenylethanolamine N-methyltransferase (Homo sapiens) (UniProt P11086); assay: as above; details: MTase-Glo luminescence, SAH detection, recombinant enzyme; measured here: PNMT max response; stronger effect = lower value
Sequence of Phenylethanolamine N-methyltransferase (Homo sapiens) (P11086 whole entry, looked up): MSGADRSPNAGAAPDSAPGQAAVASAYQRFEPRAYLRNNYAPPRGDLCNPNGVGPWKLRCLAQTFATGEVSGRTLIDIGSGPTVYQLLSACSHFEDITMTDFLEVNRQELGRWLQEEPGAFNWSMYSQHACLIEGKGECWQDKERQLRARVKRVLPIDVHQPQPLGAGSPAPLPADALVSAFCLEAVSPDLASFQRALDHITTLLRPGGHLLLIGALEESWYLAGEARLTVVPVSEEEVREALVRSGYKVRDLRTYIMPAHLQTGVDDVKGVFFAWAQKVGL

[25] = molecular target: Glutathione peroxidase 1 (Homo sapiens) (UniProt P07203); assay: Primary qHTS Assay for Inhibitors of Recombinant Selenoprotein Glutathione Peroxidase 1 (GPX1) (AID 1845191); also: nearly all actives have a fitted effect of over 65% in size
Sequence of Glutathione peroxidase 1 (Homo sapiens) (P07203 whole entry, looked up): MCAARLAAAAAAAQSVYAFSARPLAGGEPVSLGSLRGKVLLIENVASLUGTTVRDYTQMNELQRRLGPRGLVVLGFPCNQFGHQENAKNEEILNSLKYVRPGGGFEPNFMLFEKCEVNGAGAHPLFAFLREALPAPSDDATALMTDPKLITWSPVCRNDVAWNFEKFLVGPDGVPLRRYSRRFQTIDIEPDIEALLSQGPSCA
Procedure, shortened: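 Recombinant GPX1 (10 nM final) was preincubated with compound for 30 min at room temperature, then reacted with 1 mM GSH, 0.5 mM CHP, 0.5 mM NADPH and 100 nM glutathione reductase; NADPH fluorescence (340/450 nm) was read at 0 and 15 min.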

[26] = molecular target: Rap guanine nucleotide exchange factor 3 (Homo sapiens) (UniProt O95398); assay: Confirmatory qHTS for antagonist of cAMP-regulated guanine nucleotide exchange factor 3 (EPAC1) (AID 1645880);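 also: plate controls were DMSO only for no effect and full effect of the ATA control for full effect; nearly all actives have a fitted effect of over 55% in size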
Sequence of Rap guanine nucleotide exchange factor 3 (Homo sapiens) (O95398 whole entry, looked up): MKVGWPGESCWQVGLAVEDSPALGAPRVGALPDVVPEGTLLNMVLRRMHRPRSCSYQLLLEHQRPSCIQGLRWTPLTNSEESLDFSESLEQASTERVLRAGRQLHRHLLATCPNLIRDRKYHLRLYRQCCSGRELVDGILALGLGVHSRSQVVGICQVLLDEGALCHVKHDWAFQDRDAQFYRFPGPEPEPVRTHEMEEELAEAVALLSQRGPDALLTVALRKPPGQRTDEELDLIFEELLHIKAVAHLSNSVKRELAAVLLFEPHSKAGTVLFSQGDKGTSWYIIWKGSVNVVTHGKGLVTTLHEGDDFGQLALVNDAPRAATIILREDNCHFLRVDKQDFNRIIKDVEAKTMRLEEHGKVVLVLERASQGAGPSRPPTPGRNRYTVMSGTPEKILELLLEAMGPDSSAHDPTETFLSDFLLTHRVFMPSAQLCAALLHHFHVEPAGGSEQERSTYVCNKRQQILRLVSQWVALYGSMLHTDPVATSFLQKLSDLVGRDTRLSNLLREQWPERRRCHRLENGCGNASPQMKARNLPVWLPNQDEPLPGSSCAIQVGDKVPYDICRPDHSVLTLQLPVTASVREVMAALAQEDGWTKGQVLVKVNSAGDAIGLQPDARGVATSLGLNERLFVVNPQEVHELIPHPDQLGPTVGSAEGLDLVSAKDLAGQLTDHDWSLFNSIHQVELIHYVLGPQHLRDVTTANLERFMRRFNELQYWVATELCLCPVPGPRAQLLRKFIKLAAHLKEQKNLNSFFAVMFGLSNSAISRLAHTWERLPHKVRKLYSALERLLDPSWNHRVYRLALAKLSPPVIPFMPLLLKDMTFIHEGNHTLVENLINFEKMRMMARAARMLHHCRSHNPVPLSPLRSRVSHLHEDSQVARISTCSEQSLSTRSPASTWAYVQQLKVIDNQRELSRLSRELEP
Procedure, shortened: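 Nucleotide exchange uses 100 nM EPAC1, 250 nM RAP1B-BODIPY-GDP and 50 uM GDP, with compounds in a concentration-titration series. After 5 min at room temperature, fluorescence (480 nm ex/540 nm em) is read every 5 min for 30 min. Data are normalized to control ATA and DMSO.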

[27] = molecular target: Rap guanine nucleotide exchange factor 3 (Homo sapiens) (UniProt O95398); assay: Confirmatory qHTS for agonist of cAMP-regulated guanine nucleotide exchange factor 3 (EPAC1) (AID 1645881);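 also: EPAC1 catalysed release of BODIPY-GDP from Rap1B seen as fluorescence loss; 100% = effect of cAMP agonist control; nearly all actives have a fitted effect of over 75% in size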
[28] = molecular target: Rap guanine nucleotide exchange factor 4 (Homo sapiens) (UniProt Q8WZA2); assay: Confirmatory qHTS for agonist of cAMP-regulated guanine nucleotide exchange factor 4 (EPAC2) (AID 1645884);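 also: nucleotide exchange releases bodipy-GDP from Rap1 and this lowers its fluorescence; % is scaled to controls: 0 for no effect and ±100 for the full control effect; nearly all actives have a fitted effect of over 65% in size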
[29] = measured here: cell count channel max response
[30] = measured here: lipid channel max response

Cc1cccc(CNc2ncnc3ccc(-c4ccc5c(c4)OCO5)cc23)c1
active: Potency [2] 0.501 µM | Potency [7] 0.316 µM | Potency [8] 2 µM | Potency [10] 0.501 µM | Potency [11] 5.01 µM
-0.18%: max response [14, 30]
-5.17%: max response [14, 29]
inactive: Potency [1] > 11.4 µM | activity, negative = inhibition [3] -13.6% | Potency [4] > 46 µM | Potency [5] > 46 µM | outcome [6] | Potency [9] | outcome [12] | outcome [13] | activity change, negative = inhibition [14] 5.85% | Potency [15] | Potency [16]

CN(Cc1ccco1)c1ncnc2ccc(-c3cccnc3)cc12
-8.64%: max response [14, 29]
inactive: Potency [1] > 11.4 µM | activity, negative = inhibition [3] -12.5% | Potency [4] > 46 µM | Potency [5] > 46 µM | outcome [6] | Potency [9] | outcome [12] | outcome [13] | activity change, negative = inhibition [14] 2.3% | Potency [17] | Potency [15] | Potency [16]
-5.56%: max response [14, 30]
active: Potency [2] 0.316 µM | Potency [8] 3.98 µM | Potency [10] 2 µM | Potency [11] 7.94 µM

Cc1cccc(-c2ccc3ncnc(NCc4cccs4)c3c2)c1
inactive: Potency [15]
active: Potency [18] 10 µM

CN(Cc1cccs1)c1ncnc2ccc(-c3ccc4c(c3)OCO4)cc12
-85.9%: activity [21]
-84.2%: activity [24]
-70.6%: activity [23]
active: Potency [19] 20.6 µM | Potency [20] 20.6 µM | Potency [22] 12.1 µM
inactive: Potency [15] | Potency [25]

CCN(CC)CCCCn1c(-c2ccccc2)nc2c(Nc3ccccc3)nc(C)nc21
inactive: outcome [6] | Potency [8] | Potency [15]

CC(=O)NC(c1ccco1)c1cc(Cl)c2ccccc2c1O (stereo not given)
inactive: Potency [15] | Potency [26] | outcome [27] | activation [28] 3.62% [at 17.1 µM]

Cc1noc(CN(C)c2ncnc3ccc(-c4ccc5c(c4)OCO5)cc23)n1
inactive: Potency [15] | Potency [25]
